# Source: PubChem BioAssay (NCI)
# The panel holds about 83,000 compounds, 20% with a hit somewhere; the sample as a whole holds those more often.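 Interpretation: 100, growth as untreated; towards 0, rising growth inhibition; 0, no net growth; 0 to -100, cell death. Compounds scoring below 10 were considered active.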 A number with no mark means an inactive call. Activity calls are given as the source filed them.
# Legend:
# Experiment in all cases: NCI-60 one-dose screen, 48 h (100 = growth as untreated, 0 = no growth, -100 = all killed)
# NCI-H23 lung = details: 10 µM unless noted
# NCI-H322M lung = details: 10 µM unless noted
# HOP-62 NSCLC = details: 10 µM unless noted
# NCI-H460 lung = details: 10 µM unless noted
# HOP-92 NSCLC = details: 10 µM unless noted
# A549/ATCC NSCLC = details: 10 µM unless noted
# 786-0 renal = details: 10 µM unless noted
# COLO 205 colon = details: 10 µM unless noted
# NCI-H522 lung = details: 10 µM
# NCI-H226 lung = details: 10 µM unless noted
Compound,growth (NCI-H23 lung),growth (NCI-H322M lung),growth (HOP-62 NSCLC),growth (NCI-H460 lung),growth (HOP-92 NSCLC),growth (A549/ATCC NSCLC),growth (786-0 renal),growth (COLO 205 colon),growth (NCI-H522 lung),growth (NCI-H226 lung)
Cc1ccc(C2=Nc3c(ccc4c(C)c(C)c(=O)oc34)OC2)cc1,97.4%,90.2%,97.3%,102%,87.1%,99.5%,93.6%,111%,–,–
Oc1c(N=Nc2nn[nH]n2)ccc2ccccc12,72.8%,57.9%,85.4%,73%,77.1%,77.8%,102%,54%,–,–
COc1cccc(N2CCN(c3cccc(C)n3)CC2)c1,103%,103%,87.7%,117%,79.2%,95.6%,99.6%,123%,–,–
Nc1ccc(Oc2c(F)c(F)c(Oc3ccc(N)cc3)c(F)c2F)cc1,96.5%,-4.94% (active),101%,112%,80.5%,–,106%,108%,90.4%,–
Cc1cc(Cl)ccc1Nc1nc(C(F)(F)F)ccc1C(=O)N/N=C/c1ccc(Cl)cc1,5.4% (active),-1.86% (active),-61.2% (active),-5.33% (active),-24.1% (active),–,-45% (active),-18.7% (active),-17.6% (active),–
CCCCc1ccc(C(N)=O)nc1,102%,103%,–,108%,62.5%,–,92.6%,118%,85.3%,–
CCCCCCCCCCCCCCCCNC(=O)Nc1ccc2ccccc2c1,103%,110%,105%,99.2%,74.5%,107%,104%,103%,–,–
COc1cnc2c(c1)C(=O)c1c-2n(CCCN2CCCC2)c(=O)c2cc(F)ccc12,-19.5% (active),4.72% (active),-16.4% (active),-47.9% (active),-5.39% (active),-80.4% (active),-88.5% (active),-6.43% (active),–,–
COc1cc(C2=NN(C=O)C(c3cccc(Nc4ccnc5cc(Cl)ccc45)c3)C2)cc(OC)c1OC (centres undefined),77%,91.1%,73%,83.4%,53.9%,61.8%,65.2%,66.1%,–,–
O=C(COc1cccc(/C=C2\Cc3ccccc3C2=O)c1)c1ccc(Cl)cc1,96.1%,131%,98%,117%,86.6%,–,97.8%,142%,81.1%,–
C[C@]12CCC(=O)C=C1CC[C@H]1[C@@H]3C[C@@H](O)[C@](O)(C(=O)CO)[C@@]3(C)C[C@H](O)[C@@]12F,–,128%,101%,93.4%,80.3%,63.1%,111%,103%,–,83.1%
O=C(CNC(=O)c1cccc2ccccc12)Nc1ccccc1Oc1ccc(O)cc1,–,41.3% [5 µM],35.7% [5 µM],14.5% [5 µM],77.5% [5 µM],27.4% [5 µM],29.3% [5 µM],5.7% [5 µM] (active),–,62.7% [5 µM]
COc1ccc2c(c1)CC[C@@H]1[C@@H]2CC[C@]2(C)[C@@H](O)C(=O)C[C@@H]12,–,91.3%,103%,102%,116%,99.6%,106%,102%,–,114%
O=C(O)c1ccc(CNS(=O)(=O)c2ccc3ccccc3c2)cc1,–,114%,112%,120%,132%,–,106%,105%,104%,100%
Cc1nn(-c2nc3ccccc3s2)c(C)c1Oc1ccccc1O,–,101%,53.3%,24.6%,93.2%,–,89.2%,92.3%,59.9%,80.5%
CCCCCc1c(C)[nH]c(/C=C2\N=C(c3ccc[nH]3)C=C2Oc2ccc(Cl)cc2)c1C,–,20.5% [100 µM],-6.67% [100 µM] (active),2.82% [100 µM] (active),-10.7% [100 µM] (active),-51.5% [100 µM] (active),-18.2% [100 µM] (active),-85.5% [100 µM] (active),–,–
Clc1ccc2[nH]cc(-c3cncn3CCc3ccccc3)c2c1,–,65.5%,–,68.5%,28%,59.7%,62.9%,44.3%,–,47.9%
COc1ccc(-c2cc(-c3cccnc3)nc3sc(C(=O)Nc4ccccc4)c(N)c23)cc1OC,–,79.3%,84.3%,44.3%,24.9%,74.2%,63.9%,72.6%,–,77.2%
Cc1sc2nc3c4ccccc4c(NCCCN(C)C)nn3c(=O)c2c1C,–,83.1%,61.7%,23.6%,29%,15%,55.7%,-57.4% (active),–,42.8%
COc1ccc2c(c1)sc1nc(-c3ccc(Br)cc3)cn12,–,99.8%,108%,117%,101%,95%,98%,129%,–,101%
C[C@H]1O[C@@H](O[C@H]2[C@@H](O)C[C@H](O[C@H]3[C@@H](O)C[C@H](O[C@H]4CC[C@]5(C)C6CC[C@]7(C)[C@@H](C8=CC(=O)OC8)CC[C@]7(O)C6CC[C@@H]5C4)O[C@@H]3C)O[C@@H]2C)C[C@H](O)[C@@H]1O (some centres undefined),–,-84.9% (active),-100% (active),-97.3% (active),-29.3% (active),–,-93.4% (active),-92.6% (active),-65% (active),-100% (active)
CCCCCCC(CC#N)(CCC)CCCC (centres undefined),–,113%,111%,98.9%,73.9%,103%,108%,129%,–,96.7%
COc1ccc(-c2cc(-c3cccnc3)nc(S(=O)(=O)CC(=O)Nc3ccc(C)cc3)c2C#N)cc1OC,–,91.7%,96.8%,101%,76%,93.4%,87.9%,96.5%,–,94.2%
CCOc1cc(/C=C/C(=O)CC(=O)/C=C/c2ccc(OC(=O)CNCCN(CC)CC)c(OCC)c2)ccc1OC(=O)CNCCN(CC)CC,–,-0.873% (active),-32.1% (active),-27.3% (active),-3.28% (active),12.4%,-91.6% (active),-51.3% (active),–,-41.3% (active)
CCN(CC)CCSc1ncnc2c1cnn2-c1ccc(S(N)(=O)=O)cc1,–,102%,98.4%,85.9%,50.9%,84.7%,95.3%,113%,–,92.9%

Compound,growth (NCI-H23 lung),growth (NCI-H322M lung),growth (HOP-62 NSCLC),growth (NCI-H460 lung),growth (HOP-92 NSCLC),growth (A549/ATCC NSCLC),growth (786-0 renal),growth (COLO 205 colon),growth (NCI-H522 lung),growth (NCI-H226 lung)
CCN1CCN(c2nc(NNC(=O)Cc3ccccc3)nc(N3CCN(C(c4ccccc4)c4ccccc4)CC3)n2)CC1,–,105%,–,11.1%,82.9%,46.6%,64.1%,-41.3% (active),–,95%
Cc1ccc(OCC(=O)Nc2ccc(Oc3ccccc3)cc2)c([N+](=O)[O-])n1,–,95%,79.6%,76.3%,73.7%,–,66.3%,94.5%,33.2%,68.8%
NS(=O)(=O)N(c1cc(C(F)(F)F)cc(C(F)(F)F)c1)C1CCN(Cc2ccc(C(F)(F)F)cc2)CC1,–,45.1%,30.2%,5.71% (active),7.48% (active),–,42.3%,-59.8% (active),-23.3% (active),78.1%
Cc1ccc(C(=O)Cc2ccccc2)c(O)c1,–,77.6%,104%,111%,87.3%,102%,112%,109%,–,102%
CC(=O)N1N=C(c2ccc(Nc3ccnc4cc(Cl)ccc34)cc2)CC1c1ccc(Cl)cc1 (centres undefined),–,96.3%,73.1%,62.9%,35.4%,–,62.5%,85.5%,24%,75.2%
CC(=O)OC1Oc2cc(C)c(C)cc2-c2oc(=O)c(-c3ccccc3)cc21 (centres undefined),–,33.5%,48%,4.89% (active),-41.5% (active),24.8%,33.5%,0.826% (active),–,-6.38% (active)
O=C(N/N=C/c1cccc([N+](=O)[O-])c1)c1ccc(Br)o1,–,105%,106%,114%,85.7%,–,92.5%,97.9%,85.7%,109%
O=C(N/N=C/c1cccc(O)c1)c1ccc(C(F)(F)F)nc1Nc1cccc(C(F)(F)F)c1,–,-6.79% (active),-32.9% (active),11.5%,-28.4% (active),–,-13.8% (active),-0.875% (active),-7.57% (active),12.6%
COc1cccc(-c2nc3cc(NC(=O)c4ccc(Cl)c(C#N)c4)ccc3o2)c1,–,-13.2% (active),70.2%,-21.4% (active),26.5%,-26.7% (active),-92.1% (active),28.9%,–,76.1%
O=C(NCCNC(=O)Oc1cccc2ccccc12)Oc1cccc2ccccc12,–,99.1%,84.7%,106%,79.8%,93.4%,106%,94.7%,–,–
CC[C@@H](c1ccc(O)c(O)c1)[C@@H](CC)c1ccc(O)c(O)c1,–,97%,106%,111%,69.6%,107%,100%,9.38% (active),–,105%
CC(=O)Nc1cc(C(c2ccccc2)c2ccccc2)cc(C(c2ccccc2)c2ccccc2)c1C,–,81.7%,8.81% (active),55.4%,41.4%,–,63.6%,64.3%,45.6%,55.6%
COc1ccc2nc(-c3ccc(Cl)cc3)cc(-c3nnc(SCC(=O)Nc4ccc(C(C)=O)cc4)n3-c3ccccc3)c2c1,–,91.5%,100%,102%,111%,93.2%,91.4%,101%,–,99.1%
Nc1nc(Nc2ccccc2SSc2ccccc2Nc2nc(N)nc(-c3cccc(Cl)c3)n2)nc(-c2cccc(Cl)c2)n1,–,91.8%,7.83% (active),89.9%,105%,-24.8% (active),99.1%,119%,–,82.7%
COc1ccc(C2=NN(C(C)=O)C(c3cccc(Nc4ccnc5cc(Cl)ccc45)c3)C2)cc1 (centres undefined),–,63.9%,38%,64.9%,32.7%,45.5%,58.6%,19.1%,–,74.5%
CSc1nc(-c2ccc(O)cc2O)c2c(=O)[nH]c(Nc3ccc(S(=O)(=O)Nc4nc(C)cc(C)n4)cc3)nc2n1,–,108%,89.6%,111%,24.6%,112%,100%,112%,–,105%
Cc1[nH]cnc1/C=C1\SC(N2CCCCC2)=NC1=O,–,123%,–,109%,100%,96.8%,94.7%,114%,–,96.2%
COc1cnc2c(c1)C(=O)c1c-2n(CCCN2CCOCC2)c(=O)c2cc(F)ccc12,–,8.18% (active),-23% (active),-32.9% (active),-13.5% (active),-29.2% (active),-60.1% (active),-8.99% (active),–,-64.5% (active)
COc1ccc2c(=O)c(OC)c(-c3cc(OC)c(OC)c(OC)c3)oc2c1,–,89.1%,82.8%,102%,46.5%,44.1%,67.8%,129%,–,91.3%
N#CC(C#N)C(C#N)C#N,–,103%,90.9%,105%,102%,79%,101%,99.3%,–,99.9%
C[C@H]1c2cccc(O)c2C(O)=C2C(=O)[C@]3(O)C(O)=C(C(N)=O)C(=O)[C@@H](N(C)C)[C@@H]3[C@@H](O)[C@@H]21,–,44.2%,51.8%,35.9%,24.3%,–,50.7%,67.8%,45.4%,69.2%
CCN(CC)c1ccc(/C=C/C(=O)c2cccc(NS(C)(=O)=O)c2)cc1,–,89%,42.6%,42.3%,19.9%,–,32.3%,62.3%,4.67% (active),43.1%
O=Cc1ncc(-c2ccc(C(F)(F)F)cc2)c(NC2CCCCCC2)n1,–,-5.95% [100 µM] (active),-94.9% [100 µM] (active),-51.3% [100 µM] (active),-95.4% [100 µM] (active),-79.2% [100 µM] (active),-82.1% [100 µM] (active),-60.5% [100 µM] (active),–,28.2% [100 µM]
O=C(Nc1cccc(Cl)c1)Nc1cccc(Cl)c1,–,79.1%,88.2%,52%,87.6%,52.4%,77.1%,89.2%,–,81.1%
CN(C)c1ccc(-c2nc3ncc(Br)cc3o2)cc1,–,90.2%,91.9%,109%,61.8%,103%,86.5%,81.3%,–,97.9%
